Compounds with a hit are over-represented: about 1% of the library has one in this group of screens.
TSHR antagonist: human thyrotropin receptor antagonism | P16473 | TSHR-expressing cells, TSH-stimulated cAMP HTRF, 2 h; active compounds read low | activity change, negative = inhibition, % at 11.5 µM | hit rate 0.2% among 330,000 | AID 504810;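 active = activity change below a set negative limit, meaning inhibition stronger than a set level, cut at about -70% in these data; inconclusive = activity change between two set negative limits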
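Read-out is FRET at 665 nm (cryptate excitation 337 nm) from a cryptate-tagged anti-cAMP antibody, competed by cell cAMP against cAMP-d2. Compounds are tested on freshly harvested TSHR cells challenged with 4nM TSH (EC80) for 2 hours at 37 deg C.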
TRb-SRC2 inh: TRbeta-SRC2 interaction inhibition. Potency, µM (doses to about 106 µM), actives largely listed as inhibitors. hit rate 0.065% among 280,000. P10828. TRbeta-SRC2 peptide binding, fluorescence polarization; receptor liganded with 1 µM T3; also: nearly all actives have a fitted effect of over 50% in size
Target sequence (P10828 whole entry, looked up): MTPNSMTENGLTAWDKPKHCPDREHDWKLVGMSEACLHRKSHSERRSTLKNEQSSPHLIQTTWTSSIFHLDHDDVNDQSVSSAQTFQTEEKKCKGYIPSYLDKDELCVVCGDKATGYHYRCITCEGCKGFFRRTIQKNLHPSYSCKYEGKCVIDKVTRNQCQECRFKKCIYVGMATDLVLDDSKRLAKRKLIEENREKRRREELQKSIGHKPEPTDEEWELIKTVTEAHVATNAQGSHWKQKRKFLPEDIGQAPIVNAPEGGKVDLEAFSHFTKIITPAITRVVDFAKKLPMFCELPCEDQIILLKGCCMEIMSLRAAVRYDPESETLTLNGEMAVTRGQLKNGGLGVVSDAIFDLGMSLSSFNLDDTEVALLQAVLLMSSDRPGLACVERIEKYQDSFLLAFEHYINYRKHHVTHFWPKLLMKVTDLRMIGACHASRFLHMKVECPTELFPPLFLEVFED
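Fluorescence polarization of 20 nM Texas Red SRC2 peptide (20-aa NR interaction domain) bound to 0.6 uM human TRb ligand-binding domain, with 1 uM T3, after 5 hr at ambient temperature; inhibition seen as decreased polarization.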
TR SRC2 fluor cs: Texas Red fluorescence interference in TRb-SRC2 counter-screen | hit rate 0.29% among 280,000 | Potency, µM (highest dose often 106 µM) | TRb/SRC2 Texas Red total fluorescence interference | AID 1479; active = well fitted curve in either direction with a large enough effect; inconclusive = small, poorly fitted or top-dose-only effect
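Flags fluorescent or light-absorbing compounds by total fluorescence, S + 2P, at 555 nm excitation and 632 nm emission. Mixture: 20 nM Texas Red SRC2 peptide, 0.6 uM human TRb LBD, 1 uM T3, 5% DMSO; compound exposure 5 h at ambient temperature.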
TCR activator: activates T cell receptor signaling; Potency, µM (top dose mostly 9.22 µM), usual class: activators; primary human leukocytes, anti-CD3, IL-2 HTRF, 48 h; 330,000 tested, under 10 active
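Compounds are tested in HTS on primary human leukocytes co-incubated with a-CD3 beads for 48 hr. IL-2 output is measured by time-resolved FRET.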
NPSR antagonist: antagonists of human neuropeptide S receptor cAMP signaling; Q6W5P4; CHO-NPSR cells, cAMP TR-FRET, antagonist mode; Potency, µM (doses to about 38.3 µM), hits mostly inhibitors; hit rate 1% among 220,000; AID 1461; also: nearly all actives have a fitted effect of over 50% in size
FBPA coupling cs: coupling enzyme interference in Giardia aldolase counter-screen; activity change, negative = inhibition, % at 58.2 µM, hits read low; hit rate 0.67% among 290,000; coupling enzyme system counterscreen, AmpLite Red fluorescence; AID 2472; in the data active = activity change below about -30%
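Fluorescence at 525 nm excitation and 598 nm emission measured inhibition of the coupled detection system without aldolase. Compounds (at 57.5 uM final) were preincubated 10 min at room temperature with coupling enzyme reagent before a 20 min substrate/AmpLite Red step.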
Each line names hits and unclear results; the compound was inactive in the other large screens; [ ] = another dose, or the depositor's remark. Unless noted, calls follow the shape of the dose curve; as a rule, active = well fitted curve in the direction sought with a large enough effect; inconclusive = small, poorly fitted or top-dose-only effect, or another doubt; inactive = no such curve, though single readings can be large; an effect the other way counts as inactive or inconclusive.

Cc1ccc(/C=C2\C(=O)NC(=S)N(c3ccccc3F)C2=O)s1	NPSR antagonist 5.01µM
O=[N+]([O-])Nc1nccn1Cc1ccc(Cl)nc1	none (no result: TSHR antagonist, TCR activator, NPSR antagonist, FBPA coupling cs)
COc1ccc(N2C(=O)/C(=C/c3cccs3)C(=O)NC2=S)cc1	NPSR antagonist inconclusive
CC(C)C1C(=O)N2CCCC2[C@]2(O)O[C@@](NC(=O)[C@@H]3C=C4c5cccc6[nH]cc(c56)C[C@H]4N(C)C3)(C(C)C)C(=O)N12 (some centres undefined)	FBPA coupling cs -34.0 (no result: TSHR antagonist, TCR activator, NPSR antagonist)
Nc1c(C(=O)NCCCc2ccccc2)c2nc3ccccc3nc2n1Cc1cccs1	NPSR antagonist inconclusive, FBPA coupling cs -51.3
COc1nn(C(=O)NS(=O)(=O)c2ccccc2OC(F)(F)F)c(=O)n1C	none (no result: TSHR antagonist, TCR activator, NPSR antagonist, FBPA coupling cs)
Cc1ccc(-n2c(C)nc3ccccc3c2=O)cc1C	none
CN(C)c1ccc(/C=C/C=C/c2sc3ccccc3[n+]2C)cc1	NPSR antagonist inconclusive
COc1ccc(N2C(=O)/C(=C/C=C/c3ccccc3[N+](=O)[O-])C(=O)NC2=S)cc1	NPSR antagonist 10µM
O=C(O)c1ccccc1SCC(=O)N1c2ccccc2Sc2ccccc21	TR SRC2 fluor cs 0.0891µM[quencher]
Nc1c(C(=O)NCc2ccco2)c2nc3ccccc3nc2n1Cc1ccc(F)cc1	NPSR antagonist 10µM, FBPA coupling cs -40.3
COc1cc2c(cc1OC)-c1c(OC)c(OC)cc3c1C(C2)N(C)CC3 (centres undefined)	FBPA coupling cs -41.9
CN1CC[C@]2(C)c3cc(O)ccc3N(C)[C@@H]12	FBPA coupling cs -69.5 (no result: TSHR antagonist, TCR activator, NPSR antagonist)
CN1CC[C@@]2(C)c3cc(O)ccc3N(C)C12 (some centres undefined)	TRb-SRC2 inh inconclusive, NPSR antagonist inconclusive (no result: TCR activator, FBPA coupling cs)
Cc1ccc(-n2c(C)nc3ccccc3c2=O)c(C)c1	TSHR antagonist -72.4
CCCCOP(=O)(O)OCCCC	none (no result: TSHR antagonist, TCR activator, NPSR antagonist, FBPA coupling cs)
CCOP(=O)(OCC)SCSC(C)(C)C	none (no result: TSHR antagonist, TCR activator, NPSR antagonist, FBPA coupling cs)
CC(C)[C@H]1C(=O)N2CCC[C@H]2[C@]2(O)O[C@](NC(=O)[C@@H]3C=C4c5cccc6[nH]cc(c56)C[C@H]4N(C)C3)(C(C)C)C(=O)N12	NPSR antagonist 1µM, FBPA coupling cs -45.9
CCOC(=O)c1c(-n2c(C)cc(C=C3C(=O)NC(=S)NC3=O)c2C)sc2c1CCCC2	NPSR antagonist 3.98µM
N#CCNC(=O)c1cnccc1C(F)(F)F	none (no result: TSHR antagonist, TCR activator, NPSR antagonist, FBPA coupling cs)
CN(C)c1ccc(/C=C/c2cc[n+](C)c3ccccc23)cc1	NPSR antagonist 6.31µM, FBPA coupling cs -41.7
CC1CCCN(c2ccc(C(=O)N3CCC4(CC3)OCCO4)cc2[N+](=O)[O-])C1 (centres undefined)	none (no result: TCR activator)
CC(C)N1CCN(c2ccc(O)cc2)CC1	FBPA coupling cs -51.4
CCSCCSP(=O)(OC)OC	none (no result: TSHR antagonist, TCR activator, NPSR antagonist, FBPA coupling cs)
O=C1C(Cl)=C(Cl)C(=O)c2ccccc21	none (no result: TSHR antagonist, TCR activator, NPSR antagonist, FBPA coupling cs)
O=C(NC(=O)c1c(F)cccc1F)Nc1cc(Cl)c(OC(F)(F)C(F)F)c(Cl)c1	none (no result: TSHR antagonist, TCR activator, NPSR antagonist, FBPA coupling cs)
CCOP(=O)(OCC)SCSP(=S)(OCC)OCC	none (no result: TSHR antagonist, TCR activator, NPSR antagonist, FBPA coupling cs)
COc1ccc(OCC(=O)N2CCN(C(C)C)CC2)cc1	none
CCOC(=O)C1CCCN(c2ccc([N+](=O)[O-])c3nonc23)C1 (centres undefined)	TRb-SRC2 inh inconclusive, TR SRC2 fluor cs 50.1µM[fluorescent]
COc1cc2c(cc1OC)-c1c(O)c(OC)cc3c1[C@H](C2)N(C)CC3	TRb-SRC2 inh 39.8µM, TR SRC2 fluor cs inconclusive (no result: TSHR antagonist, TCR activator, NPSR antagonist)
COCC(=O)N(c1c(C)cccc1C)N1CCOC1=O	none (no result: TSHR antagonist, TCR activator, NPSR antagonist, FBPA coupling cs)
CCOP(=S)(OCC)Oc1cnc2ccccc2n1	none (no result: TSHR antagonist, TCR activator, NPSR antagonist, FBPA coupling cs)
Nc1c(C(=O)NCc2ccco2)c2nc3ccccc3nc2n1Cc1ccccc1	NPSR antagonist inconclusive
COc1ccc2c(c1O)-c1cc(O)cc3c1[C@@H](C2)N(C)CC3	none (no result: TSHR antagonist, TCR activator, NPSR antagonist, FBPA coupling cs)
CCc1cc(C)cc(CC)c1-c1c(OC(=O)C(C)(C)C)n2n(c1=O)CCOCC2	none (no result: TSHR antagonist, TCR activator, NPSR antagonist, FBPA coupling cs)
